One sequence from PMC7862700, “An all-to-all approach to the identification of sequence-specific readers for epigenetic DNA modifications on cytosine” can be followed below.

Holding throughout (experiment): DAPPL (digital affinity profiling via proximity ligation, sequencing); 10 mM Tris-HCl pH 7.5, 50 mM NaCl, 1 mM DTT, 4% glycerol, room temperature, 30 min; GST-TFs on glutathione beads, 16-mer random dsDNA library, 0.1% formaldehyde crosslink after washing; high values mean tight binding
The target of assay [1] is T1, FEV (Homo sapiens, UniProt Q99581 1-238).
T1 sequence: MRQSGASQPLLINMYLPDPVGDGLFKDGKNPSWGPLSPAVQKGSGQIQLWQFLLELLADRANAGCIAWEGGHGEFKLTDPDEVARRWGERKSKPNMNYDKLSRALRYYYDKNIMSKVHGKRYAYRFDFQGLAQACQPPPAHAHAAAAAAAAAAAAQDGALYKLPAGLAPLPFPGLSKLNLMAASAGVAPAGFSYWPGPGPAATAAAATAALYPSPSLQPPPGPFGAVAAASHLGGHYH
The conditions noted are these: protein: recombinant; tags: N-terminal GST; dsDNA, one strand shown. An outline of the steps:
(§1)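 Sequencing on an Illumina NextSeq500 followed washing, crosslinking with 0.1% formaldehyde, proximity ligation (BsaI/T4 ligase, 1 h, 37 °C) and PCR amplification of pools that had been incubated for 30 min at room temperature with 200 nmole of a random double-stranded 16-mer DNA library in Tris/NaCl/DTT/glycerol buffer. Each pool held DNA-barcoded human transcription factors, expressed in yeast as GST fusions and captured on glutathione beads, plus a tag-only sample. Binding signal is a hexamer's read frequency for a factor divided by its frequency in the tag-only sample.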

The target in assay [2] is ETV5 (Homo sapiens, UniProt P41161 1-510). The following applies: protein: recombinant; tags: N-terminal GST; dsDNA, one strand shown. An outline of the steps:
as §1

The target in assay [3] is HSF1 (Homo sapiens, UniProt Q00613 1-529). The conditions noted are these: protein: recombinant; tags: N-terminal GST; chain copies: 3; dsDNA, one strand shown. An outline of the steps: as §1
Assay [4] deals with T2, SPIC (Homo sapiens, UniProt Q8N5J4 1-248).
T2 sequence: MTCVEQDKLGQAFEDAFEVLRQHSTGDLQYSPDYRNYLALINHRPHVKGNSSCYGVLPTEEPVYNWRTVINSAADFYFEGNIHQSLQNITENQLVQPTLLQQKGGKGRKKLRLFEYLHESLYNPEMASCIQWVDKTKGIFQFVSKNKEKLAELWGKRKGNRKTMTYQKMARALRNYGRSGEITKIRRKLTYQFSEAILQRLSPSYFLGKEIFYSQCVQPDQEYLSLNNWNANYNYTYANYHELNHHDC
The conditions noted are these: protein: recombinant; tags: N-terminal GST; dsDNA, one strand shown. An outline of the steps:
as §1

Assay [5] has as its target ELF4 (Homo sapiens, UniProt Q99607 1-663). The following applies: protein: recombinant; tags: N-terminal GST; dsDNA, one strand shown. An outline of the steps:
as §1

Assay [6] addresses T3, ELK4 (Homo sapiens, UniProt P28324-2 1-405).
T3 sequence: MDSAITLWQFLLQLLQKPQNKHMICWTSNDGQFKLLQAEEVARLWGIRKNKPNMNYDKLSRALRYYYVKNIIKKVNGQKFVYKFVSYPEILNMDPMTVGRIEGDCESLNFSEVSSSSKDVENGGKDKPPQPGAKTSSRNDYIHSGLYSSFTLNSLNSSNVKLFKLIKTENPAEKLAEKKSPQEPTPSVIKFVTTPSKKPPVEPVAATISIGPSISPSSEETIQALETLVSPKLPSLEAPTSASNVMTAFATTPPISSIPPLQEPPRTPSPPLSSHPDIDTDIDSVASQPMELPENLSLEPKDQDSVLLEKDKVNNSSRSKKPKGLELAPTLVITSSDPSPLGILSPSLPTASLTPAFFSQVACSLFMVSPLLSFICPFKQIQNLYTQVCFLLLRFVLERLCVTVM
The conditions noted are these: protein: recombinant; tags: N-terminal GST; dsDNA, one strand shown. An outline of the steps:
as §1

Assay [7] deals with T4, ETV2 (Homo sapiens, UniProt O00321 1-342).
T4 sequence: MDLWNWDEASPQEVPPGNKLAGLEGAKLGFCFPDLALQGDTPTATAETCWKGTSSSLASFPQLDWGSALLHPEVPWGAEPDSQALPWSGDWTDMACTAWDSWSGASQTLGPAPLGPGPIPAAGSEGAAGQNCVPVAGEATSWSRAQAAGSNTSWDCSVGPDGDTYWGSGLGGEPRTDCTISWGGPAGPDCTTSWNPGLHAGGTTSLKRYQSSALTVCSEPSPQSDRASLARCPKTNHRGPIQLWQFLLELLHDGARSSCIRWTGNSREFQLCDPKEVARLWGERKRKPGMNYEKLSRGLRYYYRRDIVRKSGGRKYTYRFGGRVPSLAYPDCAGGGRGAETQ
The conditions noted are these: protein: recombinant; tags: N-terminal GST; dsDNA, one strand shown. An outline of the steps:
as §1

In assay [8] the target is T5, ELF3 (Homo sapiens, UniProt P78545 1-371).
T5 sequence: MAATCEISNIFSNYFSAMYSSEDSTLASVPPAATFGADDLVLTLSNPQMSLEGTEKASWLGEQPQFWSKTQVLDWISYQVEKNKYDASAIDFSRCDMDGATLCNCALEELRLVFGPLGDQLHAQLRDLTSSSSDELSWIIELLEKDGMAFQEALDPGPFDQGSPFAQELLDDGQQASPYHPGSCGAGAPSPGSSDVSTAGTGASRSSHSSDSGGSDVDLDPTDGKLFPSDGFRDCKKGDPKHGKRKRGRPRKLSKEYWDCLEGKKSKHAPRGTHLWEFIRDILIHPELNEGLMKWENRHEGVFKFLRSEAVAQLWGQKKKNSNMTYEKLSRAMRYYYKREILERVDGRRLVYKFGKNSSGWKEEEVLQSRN
The conditions noted are these: protein: recombinant; tags: N-terminal GST; dsDNA, one strand shown. An outline of the steps: as §1

The target of assay [9] is CRX (Homo sapiens, UniProt O43186 1-299). The conditions noted are these: protein: recombinant; tags: N-terminal GST; dsDNA, one strand shown. An outline of the steps:
as §1

In assay [10] the target is ETV1 (Homo sapiens, UniProt P50549 1-477). The conditions noted are these: protein: recombinant; tags: N-terminal GST; dsDNA, one strand shown. An outline of the steps:
as §1

Assay [11] deals with T6, ERF (Homo sapiens, UniProt P50548 1-548).
T6 sequence: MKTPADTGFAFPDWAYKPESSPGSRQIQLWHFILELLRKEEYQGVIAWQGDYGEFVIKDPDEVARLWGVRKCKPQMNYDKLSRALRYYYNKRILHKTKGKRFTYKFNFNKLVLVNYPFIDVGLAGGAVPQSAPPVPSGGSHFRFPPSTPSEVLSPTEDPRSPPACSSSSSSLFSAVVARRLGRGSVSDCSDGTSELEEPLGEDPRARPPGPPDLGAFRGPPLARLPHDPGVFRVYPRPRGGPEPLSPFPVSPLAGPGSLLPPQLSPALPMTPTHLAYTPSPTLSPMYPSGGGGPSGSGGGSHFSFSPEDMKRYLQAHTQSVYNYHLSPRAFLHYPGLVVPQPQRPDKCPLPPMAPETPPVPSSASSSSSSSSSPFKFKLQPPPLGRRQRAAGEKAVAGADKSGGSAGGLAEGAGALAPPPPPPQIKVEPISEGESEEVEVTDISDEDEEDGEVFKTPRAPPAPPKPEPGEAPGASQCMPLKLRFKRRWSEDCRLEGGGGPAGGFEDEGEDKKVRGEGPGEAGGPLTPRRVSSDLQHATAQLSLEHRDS
The conditions noted are these: protein: recombinant; tags: N-terminal GST; dsDNA, one strand shown. An outline of the steps:
as §1

In assay [12] the target is T7, ETV3L (Homo sapiens, UniProt Q6ZN32 1-361).
T7 sequence: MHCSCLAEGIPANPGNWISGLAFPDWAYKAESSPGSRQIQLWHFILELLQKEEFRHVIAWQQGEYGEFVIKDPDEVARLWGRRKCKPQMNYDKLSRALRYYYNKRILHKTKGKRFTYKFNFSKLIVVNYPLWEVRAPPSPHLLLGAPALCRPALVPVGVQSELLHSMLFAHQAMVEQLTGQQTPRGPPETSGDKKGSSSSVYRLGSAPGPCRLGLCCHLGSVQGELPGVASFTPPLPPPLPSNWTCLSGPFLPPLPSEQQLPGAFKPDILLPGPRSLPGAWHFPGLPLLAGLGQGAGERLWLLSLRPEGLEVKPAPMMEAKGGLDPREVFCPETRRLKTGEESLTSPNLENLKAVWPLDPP
The following applies: protein: recombinant; tags: N-terminal GST; dsDNA, one strand shown. An outline of the steps:
as §1

Assay [13] has as its target T8, ETS2 (Homo sapiens, UniProt P15036 1-469).
T8 sequence: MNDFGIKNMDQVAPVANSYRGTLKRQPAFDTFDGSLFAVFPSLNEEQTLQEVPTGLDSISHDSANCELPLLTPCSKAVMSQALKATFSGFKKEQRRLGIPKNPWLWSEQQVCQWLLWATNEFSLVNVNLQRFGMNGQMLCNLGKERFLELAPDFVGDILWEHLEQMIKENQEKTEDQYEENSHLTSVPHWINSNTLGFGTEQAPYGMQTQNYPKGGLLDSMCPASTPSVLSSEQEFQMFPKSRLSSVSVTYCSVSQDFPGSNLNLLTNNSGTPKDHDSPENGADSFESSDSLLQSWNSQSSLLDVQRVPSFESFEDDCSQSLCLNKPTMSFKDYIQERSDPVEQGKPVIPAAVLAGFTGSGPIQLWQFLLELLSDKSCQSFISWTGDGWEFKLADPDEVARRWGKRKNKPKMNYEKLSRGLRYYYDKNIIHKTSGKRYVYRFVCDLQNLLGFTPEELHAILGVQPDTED
The conditions noted are these: protein: recombinant; tags: N-terminal GST; dsDNA, one strand shown. An outline of the steps: as §1

Assay [14] addresses T9, SPDEF (Homo sapiens, UniProt O95238 1-335).
T9 sequence: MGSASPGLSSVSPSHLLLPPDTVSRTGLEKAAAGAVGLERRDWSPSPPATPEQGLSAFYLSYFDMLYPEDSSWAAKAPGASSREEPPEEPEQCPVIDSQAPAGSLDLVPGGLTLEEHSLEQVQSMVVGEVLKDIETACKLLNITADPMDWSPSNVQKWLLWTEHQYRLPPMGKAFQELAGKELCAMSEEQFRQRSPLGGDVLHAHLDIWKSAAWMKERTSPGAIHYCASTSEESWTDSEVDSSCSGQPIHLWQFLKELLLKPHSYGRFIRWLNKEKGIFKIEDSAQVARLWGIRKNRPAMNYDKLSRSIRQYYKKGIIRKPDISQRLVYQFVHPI
The conditions noted are these: protein: recombinant; tags: N-terminal GST; dsDNA, one strand shown. An outline of the steps:
as §1

For assay [15], the target named is T10, ETV7 (Homo sapiens, UniProt Q9Y603 1-341).
T10 sequence: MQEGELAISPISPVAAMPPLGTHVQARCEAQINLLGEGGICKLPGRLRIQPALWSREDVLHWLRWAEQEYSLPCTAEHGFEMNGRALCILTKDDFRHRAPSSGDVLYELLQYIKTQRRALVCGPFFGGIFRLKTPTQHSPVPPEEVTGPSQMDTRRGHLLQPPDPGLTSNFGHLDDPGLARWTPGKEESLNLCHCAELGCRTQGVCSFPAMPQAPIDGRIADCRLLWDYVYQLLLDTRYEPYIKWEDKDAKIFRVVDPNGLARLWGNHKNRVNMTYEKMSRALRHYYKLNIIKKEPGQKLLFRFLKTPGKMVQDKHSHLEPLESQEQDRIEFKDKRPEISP
The conditions noted are these: protein: recombinant; tags: N-terminal GST; dsDNA, one strand shown. An outline of the steps: as §1

Assay [16] has as its target T11, ELF5 (Homo sapiens, UniProt Q9UKW6-2 1-255).
T11 sequence: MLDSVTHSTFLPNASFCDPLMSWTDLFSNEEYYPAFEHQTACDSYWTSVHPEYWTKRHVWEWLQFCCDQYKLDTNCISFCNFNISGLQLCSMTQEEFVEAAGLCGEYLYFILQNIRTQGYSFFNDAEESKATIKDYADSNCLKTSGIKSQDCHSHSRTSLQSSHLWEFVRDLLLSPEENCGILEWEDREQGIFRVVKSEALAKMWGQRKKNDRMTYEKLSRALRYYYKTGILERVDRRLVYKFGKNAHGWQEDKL
The conditions noted are these: protein: recombinant; tags: N-terminal GST; dsDNA, one strand shown. An outline of the steps:
as §1

Assay [17] has as its target T12, ETV3 (Homo sapiens, UniProt P41162-2 1-143).
T12 sequence: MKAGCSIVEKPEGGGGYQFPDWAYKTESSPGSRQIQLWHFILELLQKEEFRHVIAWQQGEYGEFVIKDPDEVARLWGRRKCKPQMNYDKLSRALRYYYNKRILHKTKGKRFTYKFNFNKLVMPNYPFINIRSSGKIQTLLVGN
The following applies: protein: recombinant; tags: N-terminal GST; dsDNA, one strand shown. An outline of the steps: as §1

Assay [18] addresses ETV6 (Homo sapiens, UniProt P41212 1-452). The following applies: protein: recombinant; tags: N-terminal GST; dsDNA, one strand shown. An outline of the steps:
as §1

ETV5, sequence (P41161 whole entry): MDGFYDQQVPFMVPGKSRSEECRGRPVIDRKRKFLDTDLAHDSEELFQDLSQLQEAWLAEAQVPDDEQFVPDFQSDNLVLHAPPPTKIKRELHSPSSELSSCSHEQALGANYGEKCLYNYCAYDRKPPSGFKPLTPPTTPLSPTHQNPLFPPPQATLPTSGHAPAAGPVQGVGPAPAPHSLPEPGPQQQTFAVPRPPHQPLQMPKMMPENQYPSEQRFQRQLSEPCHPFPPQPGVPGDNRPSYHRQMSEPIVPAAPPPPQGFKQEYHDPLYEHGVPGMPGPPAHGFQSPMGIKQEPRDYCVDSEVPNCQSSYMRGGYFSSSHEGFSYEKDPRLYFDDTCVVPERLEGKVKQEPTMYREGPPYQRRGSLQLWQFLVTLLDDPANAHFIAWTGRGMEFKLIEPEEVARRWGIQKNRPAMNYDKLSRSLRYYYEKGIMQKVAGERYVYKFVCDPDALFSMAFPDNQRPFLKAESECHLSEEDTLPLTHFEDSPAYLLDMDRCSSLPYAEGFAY
HSF1, sequence (Q00613 whole entry): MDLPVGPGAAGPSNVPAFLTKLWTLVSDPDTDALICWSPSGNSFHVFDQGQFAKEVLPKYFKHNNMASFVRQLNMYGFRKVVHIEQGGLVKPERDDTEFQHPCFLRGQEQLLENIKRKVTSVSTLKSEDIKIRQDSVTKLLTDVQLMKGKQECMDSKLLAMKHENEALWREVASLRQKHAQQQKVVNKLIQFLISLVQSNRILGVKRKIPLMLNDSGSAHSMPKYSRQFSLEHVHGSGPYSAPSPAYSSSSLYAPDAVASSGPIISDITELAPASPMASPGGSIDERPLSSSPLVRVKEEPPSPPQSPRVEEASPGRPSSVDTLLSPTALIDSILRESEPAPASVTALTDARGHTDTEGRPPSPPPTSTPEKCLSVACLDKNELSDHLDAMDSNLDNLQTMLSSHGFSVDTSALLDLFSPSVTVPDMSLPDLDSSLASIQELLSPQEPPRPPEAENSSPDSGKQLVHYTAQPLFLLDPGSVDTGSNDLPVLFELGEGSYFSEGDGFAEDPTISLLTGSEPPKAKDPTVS
CRX, sequence (O43186 whole entry): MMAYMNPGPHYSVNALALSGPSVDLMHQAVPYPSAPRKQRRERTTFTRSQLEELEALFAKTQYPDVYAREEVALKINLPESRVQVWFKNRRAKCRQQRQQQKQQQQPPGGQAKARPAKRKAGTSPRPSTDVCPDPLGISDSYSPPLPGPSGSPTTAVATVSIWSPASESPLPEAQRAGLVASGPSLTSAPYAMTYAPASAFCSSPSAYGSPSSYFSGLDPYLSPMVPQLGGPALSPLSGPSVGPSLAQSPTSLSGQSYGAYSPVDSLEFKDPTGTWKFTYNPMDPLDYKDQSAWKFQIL
ETV1, sequence (P50549 whole entry): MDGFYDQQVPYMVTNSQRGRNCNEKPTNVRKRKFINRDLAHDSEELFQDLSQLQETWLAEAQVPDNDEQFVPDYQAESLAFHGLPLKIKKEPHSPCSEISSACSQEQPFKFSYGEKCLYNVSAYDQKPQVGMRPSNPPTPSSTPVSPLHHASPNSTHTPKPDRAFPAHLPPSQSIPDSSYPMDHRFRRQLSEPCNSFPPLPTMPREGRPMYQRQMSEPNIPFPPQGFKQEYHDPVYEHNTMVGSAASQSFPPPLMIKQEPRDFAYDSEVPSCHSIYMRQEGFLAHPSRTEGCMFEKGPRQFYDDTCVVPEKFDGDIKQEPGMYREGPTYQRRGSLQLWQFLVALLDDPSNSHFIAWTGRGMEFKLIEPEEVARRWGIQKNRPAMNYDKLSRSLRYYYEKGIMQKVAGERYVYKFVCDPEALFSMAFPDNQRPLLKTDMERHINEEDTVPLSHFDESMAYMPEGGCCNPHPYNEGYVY
ETV6, sequence (P41212 whole entry): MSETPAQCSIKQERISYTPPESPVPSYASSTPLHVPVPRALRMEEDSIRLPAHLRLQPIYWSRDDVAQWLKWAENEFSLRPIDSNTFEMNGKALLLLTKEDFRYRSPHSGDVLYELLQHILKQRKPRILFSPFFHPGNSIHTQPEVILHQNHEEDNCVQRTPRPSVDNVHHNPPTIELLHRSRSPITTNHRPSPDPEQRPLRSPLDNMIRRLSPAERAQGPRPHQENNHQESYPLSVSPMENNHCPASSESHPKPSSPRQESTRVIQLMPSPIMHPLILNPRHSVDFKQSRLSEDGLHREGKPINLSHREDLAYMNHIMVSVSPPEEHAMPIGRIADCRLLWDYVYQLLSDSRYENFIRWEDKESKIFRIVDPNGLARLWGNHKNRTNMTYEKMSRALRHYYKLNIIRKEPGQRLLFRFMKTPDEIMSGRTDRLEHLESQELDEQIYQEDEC
ELF4, sequence (Q99607 whole entry): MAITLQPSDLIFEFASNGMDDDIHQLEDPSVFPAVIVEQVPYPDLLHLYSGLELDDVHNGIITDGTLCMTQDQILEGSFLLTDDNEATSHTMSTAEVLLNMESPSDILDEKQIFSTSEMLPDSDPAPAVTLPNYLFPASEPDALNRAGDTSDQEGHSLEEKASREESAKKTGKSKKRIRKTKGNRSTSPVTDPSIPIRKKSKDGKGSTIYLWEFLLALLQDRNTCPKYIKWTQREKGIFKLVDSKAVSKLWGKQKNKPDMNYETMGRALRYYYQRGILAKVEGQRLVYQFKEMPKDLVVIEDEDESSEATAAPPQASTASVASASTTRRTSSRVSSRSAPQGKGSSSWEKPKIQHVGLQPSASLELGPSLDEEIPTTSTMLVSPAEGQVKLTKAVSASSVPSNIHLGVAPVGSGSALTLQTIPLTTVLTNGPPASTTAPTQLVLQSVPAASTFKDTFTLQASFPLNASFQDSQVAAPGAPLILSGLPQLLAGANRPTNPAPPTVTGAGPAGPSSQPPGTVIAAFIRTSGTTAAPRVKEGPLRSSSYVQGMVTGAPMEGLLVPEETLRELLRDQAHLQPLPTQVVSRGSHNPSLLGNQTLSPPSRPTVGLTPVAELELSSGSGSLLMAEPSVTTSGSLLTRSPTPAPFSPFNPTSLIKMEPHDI

Consider CCTCCT, for which the binding signal in assay [1] is 1.46 fold enrichment (6-mer frequency, TF over GST control); in assay [2], 1.59 fold enrichment (6-mer frequency, TF over GST control); in [3] it was 1.3 fold enrichment (6-mer frequency, TF over GST control); in assay [4], 1.47 fold enrichment (6-mer frequency, TF over GST control); in assay [5], 1.66 fold enrichment (6-mer frequency, TF over GST control); in assay [6], 1.61 fold enrichment (6-mer frequency, TF over GST control). The binding signal in assay [7] was 1.45 fold enrichment (6-mer frequency, TF over GST control); in assay [8] it was 1.2 fold enrichment (6-mer frequency, TF over GST control); in assay [9], 1.32 fold enrichment (6-mer frequency, TF over GST control); in assay [10], 1.52 fold enrichment (6-mer frequency, TF over GST control); in assay [11] it was 1.64 fold enrichment (6-mer frequency, TF over GST control); in assay [12] it was 1.44 fold enrichment (6-mer frequency, TF over GST control). The binding signal is 1.57 fold enrichment (6-mer frequency, TF over GST control) in assay [13]; 1.58 fold enrichment (6-mer frequency, TF over GST control) in [14]; 1.61 fold enrichment (6-mer frequency, TF over GST control) in assay [15]; 1.9 fold enrichment (6-mer frequency, TF over GST control) in assay [16]; 1.46 fold enrichment (6-mer frequency, TF over GST control) in assay [17]; 1.55 fold enrichment (6-mer frequency, TF over GST control) in assay [18].
